KCNQ2 enhance: potentiators of rat KCNQ2 potassium channel | B-score at 10 µM | 0.54% of 310,000 active | CHO-K1 KCNQ2, FluxOR thallium flux fluorescence; active compounds read high | O88943;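 active = fluorescence ratio B-score at least 3 SD of library B-scores, with initial fluorescence B-score within 3 of them, cut at about 5.3 in these data; same plate scores as AID 2156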;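 note: B-score of peak minus minimum over baseline fluorescence ratio after K+ and Tl+ stimulus; positive B-score means potentiation of KCNQ2 with more thallium influx and brighter signal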
Target sequence (O88943 whole entry, looked up): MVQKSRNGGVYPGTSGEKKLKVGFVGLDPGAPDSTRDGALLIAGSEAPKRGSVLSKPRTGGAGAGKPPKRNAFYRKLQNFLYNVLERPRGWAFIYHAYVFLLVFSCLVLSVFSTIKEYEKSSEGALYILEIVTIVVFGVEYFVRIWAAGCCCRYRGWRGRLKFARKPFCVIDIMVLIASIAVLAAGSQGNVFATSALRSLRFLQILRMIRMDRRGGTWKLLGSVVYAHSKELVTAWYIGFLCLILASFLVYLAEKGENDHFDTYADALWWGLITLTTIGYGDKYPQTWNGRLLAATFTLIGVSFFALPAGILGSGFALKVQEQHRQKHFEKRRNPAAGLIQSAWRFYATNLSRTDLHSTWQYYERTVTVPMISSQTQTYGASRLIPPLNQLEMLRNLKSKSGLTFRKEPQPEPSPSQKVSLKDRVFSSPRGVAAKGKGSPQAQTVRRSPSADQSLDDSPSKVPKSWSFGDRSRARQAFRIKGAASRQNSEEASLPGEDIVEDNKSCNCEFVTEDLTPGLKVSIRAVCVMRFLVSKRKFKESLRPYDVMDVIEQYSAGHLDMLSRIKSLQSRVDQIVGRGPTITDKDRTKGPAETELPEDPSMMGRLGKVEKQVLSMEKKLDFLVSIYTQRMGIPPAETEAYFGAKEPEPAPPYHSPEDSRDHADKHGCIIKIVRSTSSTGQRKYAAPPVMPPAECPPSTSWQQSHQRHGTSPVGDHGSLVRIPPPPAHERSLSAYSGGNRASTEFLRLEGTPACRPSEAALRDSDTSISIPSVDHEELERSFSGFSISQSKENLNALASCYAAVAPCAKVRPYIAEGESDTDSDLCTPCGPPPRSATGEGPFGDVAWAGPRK
KCNQ2 block: blocks the rat KCNQ2 potassium channel. 1.1% of 310,000 active. AID 2156. B-score at 10 µM. CHO-K1 KCNQ2, FluxOR thallium flux, 20 min; active compounds read low;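 active = fluorescence ratio B-score at most minus 3 library SDs, with starting brightness B-score within 2 library SDs, cut at about -5.5 in these data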
* = called active by the depositor; i = inactive; . = no result shown. A selection: hits, their analogues and other compounds. The true share with any hit is near 1.6%.

SMILES	KCNQ2 enhance	KCNQ2 block
C(=C\c1ccccc1)/CN1CCN(C(c2ccccc2)c2ccccc2)CC1	.	i
CCCCCC(=O)Nc1ccc(-c2csc(N)n2)cc1	0.48	i
NNC(=O)c1csc(-c2ncc(C(F)(F)F)cc2Cl)n1	.	i
COc1ccc(OC)c(C(C)NC(=O)C23CC4CC(CC(C4)C2)C3)c1 (stereo not given)	4.81	i
O=C(Nc1cc(Br)c(O)c(Br)c1)c1cccc(NC(=O)c2ccco2)c1	2.77	i
Oc1ccc(NCc2cccc(OCc3ccc(F)cc3)c2)cc1	-5.85	-5.85*
O=c1c2ccccc2c(-c2ccccc2)nn1Cc1c(Cl)cccc1Cl	-5.82	-5.82*
COC(=O)c1ccc(CSc2nc3ccccc3c(=O)n2Cc2ccco2)o1	.	i
CS(=O)(=O)N1CCN(c2ccc(NC(=S)NC(=O)c3ccccc3[N+](=O)[O-])cc2)CC1	1.77	i
O=c1[nH]c(COc2ccc(Cl)cc2Br)nc2ccccc12	1.1	i
COc1ccccc1C(=O)NNC(=S)NC(=O)c1cccs1	.	i
Cc1cc(C)c2sc(N(CCN(C)C)C(=O)c3ccc4ccccc4c3)nc2c1	-5.91	-5.91*
CC(=O)Nc1cccc(NC(=O)c2cc(-c3cccnc3)nc3ccc(Br)cc23)c1	.	i
N#CCSc1nc2scc(-c3cccs3)c2c(=O)n1CCc1ccccc1	-7.02	-7.02*
O=C(OCC(=O)N1CCN(C(=O)c2ccco2)CC1)c1cc(-c2cccc(Br)c2)nc2ccccc12	-7.01	-7.01*
COc1ccccc1CC(=O)Nc1ncc(C)s1	0.22	i
O=C(CCCCCCCCC(=O)N/N=C/c1ccco1)N/N=C/c1ccco1	0.39	i
O=C(/C=C/c1ccccc1)N1CCN(c2ccc([N+](=O)[O-])c(N3CCOCC3)c2)CC1	-6.38	-6.38*
CCN(CC)c1ccc(NC(=O)C2=CCN(S(=O)(=O)c3ccc(F)cc3)CC2)c(C)c1	7.08*	i
Cc1occc1-c1nnc(SCC(=O)Nc2ccccc2-c2ccccc2)n1C	0.05	i
Cc1ccsc1CN(C)C(=O)c1ccc(Oc2ccccc2)cc1	.	i
O=C(CO/N=C/c1ccccc1Cl)N1CCCc2ccccc21	-6.1	-6.1*
Cc1ccc(-c2noc(CCCOc3ccc(Cl)cc3Cl)n2)cc1	-7.26	-7.26*
O=C(Nc1cccnc1)c1cc(-c2ccc(Br)cc2)nc2ccccc12	-6.28	-6.28*
COc1cccc(OCc2cc(/C=N/Nc3ccc(C(=O)O)cc3)ccc2OC)c1	0.07	i
SMILES	KCNQ2 enhance	KCNQ2 block
CN(C)Cc1c(O)ccc2ccccc12	.	i
O=[N+]([O-])c1cc([N+](=O)[O-])c(Oc2ccc(Cl)c3cccnc23)cc1NN1CCCCC1	0.24	i
COc1ccc(CNC(=O)CCC(=O)Nc2nnc(C(F)(F)F)s2)cc1	0.03	i
O=C(Nc1ccc(F)cc1)c1cnc(-c2ccccc2)nc1-c1ccccc1	.	i
CC(C)Cn1c2c(c(O)c(C(=O)Nn3c(Cc4ccccc4)nc4ccccc4c3=O)c1=O)CCCC2	-6.26	-6.26*
CN(C(=O)c1nn(C)c2c1CS(=O)(=O)c1ccccc1-2)c1cccc(Cl)c1	.	i
OCCN1CCN(C2Cc3cc(Cl)ccc3Sc3ccc(Cl)cc32)CC1 (stereo not given) (tested in a mixture with another compound)	.	i
CCOC(=O)Cc1csc(NC(=O)CN2CCOCC2)n1	0.54	i
COc1ccc(C)cc1NC(=O)C(Sc1nnc(Nc2ccccc2F)s1)c1ccccc1 (stereo not given)	-6.28	-6.28*
COCCNC(=O)C(OC(=O)CC1Sc2ccccc2NC1=O)c1ccccc1 (stereo not given)	2.26	i
Cc1ccc(C(O)(CCN2CCCCC2)c2ccccc2)cc1 (stereo not given)	.	i
Cc1ccsc1CN(C)Cc1nc(C2CC2)no1	0.42	i
COc1cc(/C=N/NC(=O)c2csc3c2CCCC3)ccc1OCCN1CCOCC1	.	i
O=C(CCC(=O)N1CCN(S(=O)(=O)c2ccc(Cl)cc2)CC1)NC1CCCc2ccccc21 (stereo not given)	-7.14	-7.14*
O=C(/C=C/c1cccc([N+](=O)[O-])c1)OC1CCCCC1=O (stereo not given)	.	i
O=C(CSc1nc2ccccc2nc1N1CCCCC1)N1CCN(c2ccccc2)CC1	-7.69	-7.69*
CC12CCC(=O)N1C(C(=O)Nc1ccc(Cl)c(S(=O)(=O)N3CCCCC3)c1)CS2 (stereo not given)	-6.08	-6.08*
CN(C)CCOc1ccccc1Cc1ccccc1	0.7	i
CCOc1ccc(S(=O)(=O)NCCC(=O)N2CC(C)CC(C)C2)cc1 (stereo not given)	.	i
CN(C)C(=O)c1ccccc1Sc1ccc(Cl)cc1Cl	.	i
CC1CCCC(C)N1C(=O)COc1ccc(F)cc1 (stereo not given)	1.05	i

High-throughput results (PubChem)
